Screening data from PubChem.
Sampled rows, rich in hits. Any-hit rate of the full collection: about 11%.
Pf growth 96h – inhibits malaria parasite growth, 96 h. P. falciparum luciferase reporter growth, 96 h. Potency, µM (series often up to 28.7 µM), inactives show top-dose activity change, negative = inhibition, most hits filed as inhibitors. 6.9% of 320,000 active
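Parasite growth measured via integrated firefly luciferase reporter in P. falciparum. Infected erythrocytes at 2% hematocrit, 0.05% parasitemia final were treated 96 hours at 37 C under 5% CO2, and luminescence was read.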
HCV inhibitor – HCV inhibition. Huh7.5.1 HCVcc-Cre infection, luciferase reporter, 44 h. Potency, µM (top dose mostly 41.8 µM), without a hit: at the top dose activity change, negative = inhibition, hits mostly inhibitors. 3.4% of 340,000 active. AID 651820
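Cells (1,000/well) were plated 4 h before compound, then infected with HCVcc-Cre virus (~0.5 moi). After 44 h further culture, infection was read as luciferase luminescence following a 15 min substrate incubation at room temperature.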
Pf growth 48h – P. falciparum growth inhibition at 48 hours (one generation); Potency, µM (series often up to 28.7 µM), without a hit: at the highest dose activity change, negative = inhibition, usual class: inhibitors; P. falciparum luciferase growth in erythrocytes, 48 h; 5.9% of 310,000 active
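Luciferase-expressing parasites in RBCs, 2% Hct / 0.1% parasitemia final; RPMI 1640 + 0.5% Albumax; 37 C, 5% CO2, one generation; luminescence read-out, lower signal = inhibition.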
AMA1 RON2 block – AMA1-RON2 (P. falciparum) interaction inhibition; AlphaScreen AMA1-biotinylated RON2 peptide binding; Potency, µM (series often up to 58.2 µM), inactives show top-dose activity change, negative = inhibition, hits mostly inhibitors; 0.2% of 360,000 active; AID 720542;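 note: 0% = vehicle wells and -100% = peptide control; nearly all actives have a fitted effect of over 45% in size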
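AMA1 (3D7) with his tag at 25 nM final met compounds first, then biotinylated RON2 peptide at 25 nM; detection used donor plus acceptor beads, 10 µg/mL apiece, read by AlphaScreen after 30 min at room temperature.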
The depositor's hits bear a star; ? = inconclusive; / = not tested or not shown; [ ] = remark or other dose. Calls come from the whole dose curve; as a rule, active = well fitted curve in the direction sought with a large enough effect; inconclusive = small, poorly fitted or top-dose-only effect, or another doubt; inactive = no such curve, though single readings can be large; an effect the other way counts as inactive or inconclusive. Unless noted, % is set by controls: 0 for no effect and ±100 for the full control effect; potency is the fitted concentration of half-maximal effect.

SMILES	Pf growth 96h	HCV inhibitor	Pf growth 48h	AMA1 RON2 block
O[C@@H](c1cc(C(F)(F)F)nc2c(C(F)(F)F)cccc12)[C@H]1CCCCN1	0.015µM*	8.9µM*	0.033µM*	1%
COc1cc(-c2cc(C(=O)N(C)Cc3ccccc3)c3ccccc3n2)cc(OC)c1OC	?	?	13µM*	8%
O=C(/C=C/c1ccc2ccccc2n1)N1CCN(S(=O)(=O)c2ccc(F)cc2)CC1	10µM*	-22%	?	-9%
O=C(c1cnn(-c2ccccc2)c1-n1cccc1)N1CCN(C2CCCCC2)CC1	141%	13%	-11%	-4%
COC(=O)C1=C(C)N(Cc2ccc(OC)c(OC)c2)C(=O)C1	?	13%	13µM*	-7%
Cc1ccc(OCCC(=O)NNC(=O)c2nn(C)c(=O)c3ccccc23)cc1	?	8%	?	91%[11.6 µM]
NC(=S)N/N=C/c1c(O)ccc2ccccc12	?	?	4.7µM*	13%
C=CCn1cc(C(=O)N2CCN(C)CC2)c(=O)c2cc(S(=O)(=O)N(CC)CC)ccc21	35%	7%	22%	32%
COc1cc(OC)c(OC)cc1CN(C)C(c1ccccc1)c1nnnn1-c1ccccc1C (stereo not drawn)	10µM*	13µM*	?	?
N#Cc1ncc(-c2ccc3c(c2)OCCOCCOCCOCCO3)nc1C#N	12µM*	-9%	?	-1%
COc1ccc2nc(NC(=O)CS(=O)(=O)c3ccc(C)cc3)sc2c1	0%	-3%	?	14%
COc1ccc(CN2CC(=O)N(c3ccccc3C)C2=S)cc1OC	96%	?	9.3µM*	-3%
O=C(COC(=O)c1cc(-c2ccccn2)nc2ccccc12)Nc1ncc(C(F)(F)F)cc1Cl	148%	1%	66%	7%
CN(N)c1ccc2c(C(F)(F)F)cc(C(F)(F)F)nc2n1	3%	8%	-9%	50%
COC(CNC(=O)CCc1c(C)nc2c(c(C)nn2-c2ccc(C)cc2)c1C)OC	13%	?	2.6µM*	-8%
Cc1cc(N(C)C)ccc1N=Nc1ccc2ncccc2c1	?	?	-21%	11µM*
O=C(Nc1cccc2ccccc12)c1ccc([N+](=O)[O-])s1	5.2µM*	?	12µM*	-1%
CCOC(=O)N1CCN(C(=O)/C(=C\c2ccc(SC)cc2)NC(=O)c2ccccc2)CC1	-14%	12%	?	-27%
CCc1noc(C)c1C(=O)N1CCCSC1=Nc1ccccc1	37%	13%	?	4%
Cc1ccc2sc(N(CCCN(C)C)C(=O)CCS(=O)(=O)c3ccccc3)nc2c1C	6.6µM*	?	39%	-4%
CCOC(=O)COc1ccccc1/C=N/O	0%	-6%	-3%	-1%
O=C(NCc1ccc(Cl)cc1)C1CCN(S(=O)(=O)c2cccnc2)CC1	?	14%	-1%	-9%
C#CCOCCOCCOCCNc1nc(N2CCN(C(=O)[C@H](CCCCN)n3cc([C@@H](N)CO)nn3)CC2)nc(N2CCN(C(=O)[C@H](CCCCN)n3cc([C@@H](N)CC(C)C)nn3)CC2)n1	/	17%	/	0%
O=[N+]([O-])c1cc(Cl)cc(/C=N/Nc2nc3ccccc3s2)c1O	44%	11µM*	52%	25%
CC(C)C(=O)N1CCN(c2ccccc2NC(=O)c2ccc(Br)o2)CC1	/	-2%	/	-9%
SMILES	Pf growth 96h	HCV inhibitor	Pf growth 48h	AMA1 RON2 block
COc1ccc(-n2c(COc3ccc4ccccc4c3)nnc2SCC(=O)NCc2ccco2)cc1	/	?	10µM*	-28%
Oc1cc(Cc2ccccc2)cnc1CN1CCCCC1	-25%	-3%	0.93µM*	27%
CN(C)C(=O)Oc1noc2cc(Cl)ccc12	3.3µM*	10%	?	-10%
Cc1cccc(S(=O)(=O)N(C)C[C@@H]2OCc3cn(nn3)CCCC(=O)N([C@H](C)CO)C[C@H]2C)c1	/	/	/	-2%
O=C(Nc1nc2n(n1)C(c1ccc(Cl)cc1)CC(c1ccc(Cl)cc1)N2)c1ccco1 (stereo not drawn)	?	-15%	10µM*	-8%
COC(=O)c1cc(OC)c(OC)c(OC)c1[N+](=O)[O-]	12%	0%	-5%	-16%
COCCc1ccc(OC[C@H](O)CNC(C)C)cc1	-17%	/	4%	/
COCCNC(=O)N1[C@H]2CC[C@@H]1C(C(=O)OC)=C(c1ccc(-c3ccccc3)c(F)c1)C2	?	3.2µM*	?	-11%
O=C(CCNS(=O)(=O)c1cccs1)N1CCc2ccccc2C1	/	20%	60%	-4%
c1ccc2c(c1)nc(Nc1ccc3c(c1)OCO3)c1nnnn12	65%	12%	10µM*	12%
COc1ccc(-c2sc3ccc(OC)cc3c2C#Cc2cncn2C)cc1	/	2.8µM*	/	-1%
Cc1cccc(NC(=O)C(=O)NCC2CCCN2S(=O)(=O)c2cccs2)c1 (stereo not drawn)	/	/	/	0%
Nc1cc(N)cc(C(=O)c2ccccc2)c1	/	/	/	26%
Cc1ccc(NC(=O)c2cc(S(=O)(=O)NCCC3=CCCCC3)ccc2F)cc1F	?	4.5µM*	?	11%
Cc1cc(O)c2c3c(c(=O)oc2c1)CCC(C)C3 (stereo not drawn)	?	8.9µM*	?	8%
COC(=O)C1=C(c2ccc(F)cc2OCc2ccccc2)C[C@@H]2CC[C@H]1N2C(=O)NCc1ccc([N+](=O)[O-])cc1	?	?	12µM*	-2%
CCNc1nc(SCC(N)=O)nc2sc3c(c12)CCN(C)C3	1µM*	20%	?	-11%
COc1ccccc1NC(=O)Cn1nc(C(F)(F)F)c2c1CCCC2	2.1µM*	-28%	14%	9%
Cc1cnc(N)c2c(=O)oc3ccccc3c12	4%	6.3µM*	/	-2%
C=CCn1c(SCC(=O)Nc2ccc3c(c2)OCCO3)nnc1-c1ccccn1	0%	-2%	9%	-21%
C(=N\Nc1nc2ccccc2s1)/c1ccccn1	-100%	1.8µM*	-81%	12%
Cc1ccc(NC(=S)N2CCC(N(C)CC3CCCO3)CC2)cc1C (stereo not drawn)	1.5µM*	-20%	1%	-5%
NNC(=O)[C@H](Cc1ccccc1)NC(=O)NCCc1ccccc1	4%	3%	-1%	69%
Cc1onc(-c2ccccc2)c1C(=O)N1CCc2ccccc21	23%	-1%	12%	-2%
CCc1ccccc1NC(=O)CNC(=O)c1ccccc1OCc1c(C)noc1C	-1%	0%[8.37 µM]	-17%	-4%
